Laboratory results published in publication PMC4336329 (PLoS ONE, 2015).
In all, about 310,000 compounds went through this assay and about 2,200 (0.71%) showed an effect of 50% or more. The effect is printed as a negative number. The sample holds strong results, similar compounds and a random draw of the others, so the mix is not that of the screen.

target: human ether-à-go-go-related gene (hERG) potassium channel (human, UniProt Q12809); assay: primary screen, population patch clamp on CHO cells stably expressing hERG; higher = less effect of the substance
Sequence (Q12809 whole entry, looked up): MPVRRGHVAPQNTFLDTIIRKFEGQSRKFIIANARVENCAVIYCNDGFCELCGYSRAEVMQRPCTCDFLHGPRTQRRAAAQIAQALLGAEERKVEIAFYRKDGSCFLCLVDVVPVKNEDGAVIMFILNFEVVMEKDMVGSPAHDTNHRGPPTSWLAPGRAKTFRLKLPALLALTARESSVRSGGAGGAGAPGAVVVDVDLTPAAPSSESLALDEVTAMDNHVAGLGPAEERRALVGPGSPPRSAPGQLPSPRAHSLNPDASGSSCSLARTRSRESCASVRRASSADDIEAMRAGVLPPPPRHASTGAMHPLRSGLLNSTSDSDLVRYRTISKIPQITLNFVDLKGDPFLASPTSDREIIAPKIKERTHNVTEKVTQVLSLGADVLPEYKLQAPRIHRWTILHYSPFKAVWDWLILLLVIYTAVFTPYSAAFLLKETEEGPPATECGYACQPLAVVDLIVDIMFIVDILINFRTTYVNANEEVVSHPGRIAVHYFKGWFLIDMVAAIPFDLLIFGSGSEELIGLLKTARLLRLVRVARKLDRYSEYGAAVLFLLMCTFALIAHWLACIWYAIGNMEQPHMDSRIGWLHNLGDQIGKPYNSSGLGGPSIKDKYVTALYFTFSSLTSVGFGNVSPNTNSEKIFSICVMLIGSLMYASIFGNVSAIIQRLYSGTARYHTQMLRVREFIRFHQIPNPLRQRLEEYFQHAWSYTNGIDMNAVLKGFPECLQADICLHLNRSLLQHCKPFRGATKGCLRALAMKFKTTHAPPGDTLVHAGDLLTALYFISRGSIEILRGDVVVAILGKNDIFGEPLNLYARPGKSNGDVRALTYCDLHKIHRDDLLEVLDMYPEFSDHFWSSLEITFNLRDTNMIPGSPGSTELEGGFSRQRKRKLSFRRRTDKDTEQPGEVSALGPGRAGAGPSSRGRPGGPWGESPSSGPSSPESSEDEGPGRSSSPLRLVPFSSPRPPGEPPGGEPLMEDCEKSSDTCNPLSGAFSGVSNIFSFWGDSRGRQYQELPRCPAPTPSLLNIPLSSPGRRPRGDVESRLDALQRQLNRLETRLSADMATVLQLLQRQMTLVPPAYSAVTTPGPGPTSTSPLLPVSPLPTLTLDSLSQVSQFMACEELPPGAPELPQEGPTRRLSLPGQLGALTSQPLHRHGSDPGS

| SMILES | hERG current change (%, negative = inhibition) at 1uM |
| --- | --- |
| CN(C)c1ccc(NC(=O)CN2CCN(CC(=O)Nc3ccc(F)cc3)CC2)cc1 | -61.1% |
| Cn1c(Cn2nnc(-c3ccccc3)n2)nnc1SCc1ccccc1Cl | 5.26% |
| CC(C)Oc1cccc(C(=O)C2CCCN(Cc3ccc(Oc4ncccn4)cc3)C2)c1 (stereo not drawn) | -7.28% |
| CCOC(=O)CSc1nc2ccccc2c(=O)n1CC1CCCC1 | -63.8% |
| O=c1c2ccccc2cnn1Cc1nnc(-c2cccs2)o1 | 13.7% |
| COc1cc2[nH]c(=O)n(CCC(=O)NCCCN3CCN(c4ccccc4F)CC3)c(=O)c2cc1OC | 0.776% |
| CC(C)c1ccc(C(=O)NCCCN2CCN(CCCNC(=O)c3ccc(C(C)C)cc3)CC2)cc1 | -86.4% |
| COc1ccccc1/C=C/CN1CCC(Oc2ccc(C(=O)N3CCCC3)cc2)CC1 | 10.1% |
| Cl.Oc1ccc(Nc2nc(N3CCCC3)c3ccccc3n2)cc1 | -62.7% |
| O=C(CN1CCC(NC(=O)c2cccc(F)c2)CC1)Nc1ccc(Br)cc1 | -53.9% |
| COc1ccc(-c2cc(C)no2)cc1S(=O)(=O)Nc1cccc(C)c1 | 15.5% |
| O=C(CSc1nnc(-c2ccncc2)o1)Nc1nncs1 | 15.3% |
| Cc1c(C(=O)NCc2ccc3c(c2)OCO3)oc2ccc(S(=O)(=O)N3CCCC3)cc12 | 19.4% |
| CCc1ccc(C(=O)c2cnc3ccc(OC)cc3c2N2CCN(CC)CC2)cc1 | -46.6% |
| COCCNc1nc(SCC(=O)N2CCN(c3ccccc3OC)CC2)nc2ccccc12 | -92.9% |
| O=C1c2ccc3c4c(ccc(c24)C(=O)N1NC(=O)C(F)(F)F)CC3 | 10.1% |
| COc1cc2c(cc1OC)CN(c1nc(CN3CCCC3)nc3sc(C)c(C)c13)CC2 | -22.9% |
| CCn1ncc(CN2CCC(Oc3cc(C(=O)NC4CC4)ccc3OC)CC2)c1C | 1.05% |
| Cc1ccc(S(=O)(=O)NCC2CCC(C(=O)N3CCN(C)CC3)CC2)cc1 (stereo not drawn) | 22.1% |
| CCCCNC(=O)CCCCCNS(=O)(=O)c1ccc(Br)cc1 | -26.3% |
| CCOC(=O)CSc1nc2c(c(=O)[nH]c(=O)n2C)n1C/C=C(/C)Cl | -7.88% |

| SMILES | hERG current change (%, negative = inhibition) at 1uM |
| --- | --- |
| O=C(N/C(=C\c1ccc(Br)cc1)C(=O)N1CCOCC1)c1ccc([N+](=O)[O-])cc1 | -81.6% |
| CCn1c(=N)n(CC(O)COc2cccc(C)c2)c2ccccc21.Cl (stereo not drawn) | -16% |
| O=C(c1ccco1)N1CCN(C(=O)C2CC(c3ccc(F)cc3)=NO2)CC1 (stereo not drawn) | -59.7% |
| COc1ccc(OCCNC(=O)/C=C/c2ccc([N+](=O)[O-])cc2)cc1 | -59.9% |
| CCN1CCN(CCc2nc3cc(NC(=O)COc4ccccc4)ccc3n2C)CC1 | 0.262% |
| COc1ccc(-c2noc(CCC(=O)NCCCN3CCC(Cc4ccccc4)CC3)n2)cc1 | -84.9% |
| Cc1ccc(/C=C(\NC(=O)c2ccccc2)C(=O)NCCN2CCOCC2)o1 | 1.36% |
| CC1CC1C(=O)Nc1nc(-c2cccs2)c(-c2cccs2)s1 (stereo not drawn) | 7.23% |
| O=C(CN1CCN(c2ccc(Cl)cc2)CC1)Nc1ccc(F)cc1 | -28.1% |
| COCCN(CC1CCCN(C2Cc3ccccc3C2)C1)C(=O)CCC(C)=O (stereo not drawn) | 7.77% |
| C=CCS/C(N)=N\N=C\c1c(O)ccc2ccccc12 | 13.3% |
| O=C(NCC(c1ccco1)N1CCCC1)c1ccccc1Sc1ccc(C(F)(F)F)cc1[N+](=O)[O-] (stereo not drawn) | 4.07% |
| O=C(CCN1CCOCC1)NCC(=O)Nc1ccc(Br)cc1C(=O)c1ccccc1 | -17.6% |
| COc1ccccc1CNC(=O)CSc1nc2ccccc2c(=O)n1CCCN1CCOCC1 | -6.17% |
| Cc1c(C(=O)Nc2c(F)cccc2F)sc2ncnc(N3CCN(c4ccccc4)CC3)c12 | 4.01% |
| Oc1ccc2ccccc2c1Br | 12.1% |
| CN(C)Cc1ccc(-c2nc3cccc4c3n2CCNC4=O)cc1 | -0.249% |
| CN(C)CCN(C(=O)CN1C(=O)c2ccccc2C1=O)c1nc2cc3c(cc2s1)OCO3.Cl | 7.04% |
| Cc1cccc(-n2c(/C=C/c3ccc([N+](=O)[O-])o3)nc3ccccc3c2=O)c1 | 2.06% |
| COc1cc(NC(=O)CN2CCCCCC2)cc(OC)c1 | 13.5% |
| COc1ccc(NC(=O)CSc2nnc(Cn3c(=O)sc4ccccc43)n2C)c(OC)c1 | -2.58% |

| SMILES | hERG current change (%, negative = inhibition) at 1uM |
| --- | --- |
| O=C(Nc1ccc2oc(-c3ccccc3F)nc2c1)c1ccc2c(c1)OCCO2 | 3.14% |
| CC(=O)Nc1ccc(NC(=O)C(C)OC(=O)CCC(=O)c2ccc(F)cc2)cc1 (stereo not drawn) | 8.41% |
| COc1cc(OC)cc(C(=O)NCC(=O)Nc2ccc(C)c(Cl)c2)c1 | 12.6% |
| COc1ccc(S(=O)(=O)N2CCN(C/C=C/c3ccccc3)CC2)cc1NC(C)=O | -54.2% |
| Cc1ccc(S(=O)(=O)N(CCC(=O)O)c2ccccc2)cc1 | 4.11% |
| CC(C)CCN(C(=S)Nc1cccc(C(F)(F)F)c1)C(C)c1ccccn1 (stereo not drawn) | 10.7% |
| CCCCCn1c(=N)n(CC(O)COc2ccccc2OC)c2ccccc21.Cl (stereo not drawn) | -86.3% |
| O=C(CN1C(=O)NC2(CCCC2)C1=O)Nc1ccc(Cl)c(C(F)(F)F)c1 | 9.87% |
| CCN1CCN(CCCNC(=O)CCC(=O)N2CC(C)Oc3ccc(C)cc32)CC1 (stereo not drawn) | 6.55% |
| O=C(CCNS(=O)(=O)c1cccs1)N1CCN(c2cccc(C(F)(F)F)c2)CC1 | -2.16% |
| CCN1CCN(C(=O)Cn2ncc3c2-c2ccccc2OC3)CC1 | 0.123% |
| CC(=O)c1cccc(NC(=O)C2CCN(S(C)(=O)=O)CC2)c1 | 10.7% |
| CC(CCc1ccccc1)NC(=O)COC(=O)c1ccc([N+](=O)[O-])cc1 (stereo not drawn) | 5.37% |
| CCOC(=O)c1ccc2c(c1)n(CCO)c(C)[n+]2CC.[I-] | 6.24% |
| C[C@@H]1CN(Cc2nc(Cc3ccccc3F)no2)C[C@H](C)O1 | 8.68% |
| COc1ccccc1CCNC(C)CCc1ccc(O)cc1 (stereo not drawn) | -10.8% |
| CN(C)S(=O)(=O)Oc1ccsc1C(=O)Nc1ccccc1Cl | 5.7% |
| O=C1CN(c2ccccc2)C(=S)N1C(=O)c1ccccc1 | 13.5% |
| COc1ccc(CCn2c(=N)c(C(=O)N3CCN(C)CC3)cc3c(=O)n4ccccc4nc32)cc1 | -2.76% |
| CCOc1ccc(N2C(=O)c3cccnc3C2Nc2ccc(OC)cc2)cc1 (stereo not drawn) | 1.01% |
| COc1ccccc1N1CCN(CCN(C(=O)c2ccc(F)cc2)c2ccccn2)CC1.Cl | -57.8% |

| SMILES | hERG current change (%, negative = inhibition) at 1uM |
| --- | --- |
| CN(C)S(=O)(=O)c1ccc(C(=O)NCC(C)(C)CN=C2NS(=O)(=O)c3ccccc32)cc1 | 1.35% |
| O=C(c1cccs1)N(CC1CCCO1)c1nc(-c2ccccc2)cs1 (stereo not drawn) | 11.8% |
| CNC(=S)NNC(=O)c1ccccc1Br | 15.2% |
| COc1ccc(-c2nnnn2C(C)C)cc1 | 11.1% |
| CCN1/C(=C2\C(=O)N(c3ccccc3)N=C2C)C=Cc2cc(C)ccc21 | -1.41% |
| OCC1(Cc2ccc(Cl)cc2)CCN(Cc2ccc3nsnc3c2)CC1 | -6.01% |
| C=CCNC(=O)C1CCN(c2ccc(S(=O)(=O)N3CCOCC3)cc2[N+](=O)[O-])CC1 | -2.79% |
| Cc1cc2c(NC3CCCCC3)ncnc2s1.Cl | 12% |
| Cc1cc(C)nc(SCc2nnc(SCc3ccc([N+](=O)[O-])cc3)n2Cc2ccco2)n1 | -57.5% |
| CC1CN(CCOc2ccc([N+](=O)[O-])cc2)CC(C)O1.O=C(O)C(=O)O (stereo not drawn) | -13.6% |
| O=C(C1CCN(C2CCN(C/C(Cl)=C/c3ccccc3)CC2)CC1)N1CCOCC1 | -33.8% |
| O=C(CN1CCN(S(=O)(=O)N2CCCCC2)CC1)Nc1ccc(Br)cc1 | 2.87% |
| OCCC1CN(CCCc2ccccc2)CCN1Cc1ccc(F)cc1 (stereo not drawn) | -12.1% |
| Cc1ccc(NP(=O)(Oc2ccccc2F)Oc2ccccc2F)cc1 | -1.69% |
| Cc1ccccc1N=C/C=C1\N(C)c2ccccc2C1(C)C | -51.2% |
| Cc1ccc(Nc2nc(N)c([N+](=O)[O-])c(NCc3ccccc3)n2)cc1 | 8.5% |
| CCCN1CCC(=O)N([C@H](COc2ccccc2)Cc2ccccc2)CC1 | -52.4% |
| CCn1cc(CN2CCC(C(=O)Nc3cccc(-c4cccc(F)c4)c3)CC2)cn1 | -29.2% |
| CCN1CCN(C(CNS(=O)(=O)c2ccc(Cl)cc2)c2cccnc2)CC1 (stereo not drawn) | -10.6% |
| CCCN(CCC)CCNC(=O)C1CC(=O)N(c2ccc(OC)cc2)C1c1ccc(OC)cc1 (stereo not drawn) | -18.1% |
| Nc1nc(Cn2nnc(-c3ccccc3F)n2)nc(N2CCOCC2)n1 | -53.8% |
